Results from PubChem BioAssay (NCI).
The panel holds about 83,000 compounds, 20% with a hit somewhere; the sample as a whole holds those more often.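 The endpoint reported here, percent growth, reads 100 for growth as untreated, 0 for no net growth and -100 for all cells dead.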 Values without a mark were called inactive. Activity calls are given as the source filed them.

The molecules below were run on CCRF-CEM leukemia (assay: NCI-60 one-dose screen, 48 h (100 = growth as untreated, 0 = no growth, -100 = all killed)). Settings: 10 µM unless noted.
Description: Growth inhibition of the CCRF-CEM human tumor cell line is measured as a screen for anti-cancer activity. Cells are grown in 96 well plates and exposed to the test compound for 48 hours. Compounds are tested at a single concentration, which is 10^-5 M for most compounds. The reported endpoint is percent growth (GI% or GIPRCNT), where numbers from 0 - 100% represent growth inhibition, and numbers from -100% - 0 represent cell death. For example, a value of 40 represents 60% growth inhibition. A value of 0 means no net growth occurred over the course of the experiment. A value of -40 indicates 40% of cells at the beginning of the experiment died by the end of the experiment. A value of -100 means all cells are dead at the end of the experiment.
NCI-60 Human Tumor Cell Lines Screen was performed using the standard one-dose NCI protocol, which is described in more detail at https://dtp.cancer.gov/discovery_development/nci-60/default.htm.
Compounds with GIPRCNT values below 10 were considered active. Activity score was based on GIPRCNT using the following formula: […]
Score is 0 for GIPRCNT values of 100 or above, 50 for GIPRCNT values of 0, and 100 for GIPRCNT values of -100.

Row | Structure (SMILES) | growth
1 | COC1/C=C/OC2(C)Oc3c(C)c(O)c4c(O)c(c(/C=N/Nc5ccc([N+](=O)[O-])cc5[N+](=O)[O-])c(O)c4c3C2=O)NC(=O)C(C)=C/C=C/C(C)C(O)C(C)C(O)C(C)C(OC(C)=O)C1C (stereo not given) | 6.19% (active)
2 | Oc1c(I)cc(I)cc1CNCCN(Cc1ccccn1)Cc1ccccn1 | -10.1% (active)
3 | C1CCC([PH+](C2CCCCC2)C2CCCCC2[PH+](C2CCCCC2)C2CCCCC2)CC1.[Au].[CH-]1CCCCC1C1CCCC[N-]1 (stereo not given) | 2.23% (active)
4 | COC(CC(F)F)c1cn(S(=O)(=O)c2ccc(C)cc2)c2ccccc12 (stereo not given) | 11.1%
5 | O=c1c2cccc3c(N4CCCC4)ccc(c32)c2nc3ccccc3n12 | 53.7%
6 | COc1cc(OCc2cccc(Br)c2C)cc(OC)c1C=O | 77%
7 | O=C(O)CCN1C(=O)/C(=C/C(Cl)=C/c2ccccc2)SC1=S | 1.73% (active)
8 | CCOC(=O)c1ccc(NC(=O)c2nc(-c3cc(OC)c(OC)c(OC)c3)n(-c3ccc(Cl)cc3)n2)cc1 | 90%
9 | O=S(=O)(c1ccccc1)n1cc2c(c1)-c1nc(Nc3ncccn3)sc1CC2 | 73.1%
10 | O=C(NCc1ccc(Cl)cc1Cl)C1CCC(=O)N1c1cccs1 (stereo not given) | 110%
11 | O=C(CSc1nc2ccc([N+](=O)[O-])cc2[nH]1)Nc1ccc([N+](=O)[O-])cc1 | 16.8%
12 | O=C(CN1C(=O)S/C(=C\C(Cl)=C\c2ccccc2)C1=O)NCCc1ccc(O)cc1 | 6.23% (active)
13 | CCOC(=O)c1csc(NC(=O)COc2ccc(/C=C3\Oc4ccccc4C3=O)cc2)n1 | 23.5%
14 | O=S(=O)(NCCNc1nccc(-c2c(-c3ccc(F)c(O)c3)nc3occn23)n1)c1ccc(Cl)cc1 | 70.7%
15 | Cc1ccc2c(Cn3cc(CSc4nc5ccccc5o4)nn3)cc(=O)oc2c1 | 93.4%
16 | CN1C(=O)/C(=C\c2nc([P+](c3ccccc3)(c3ccccc3)c3ccccc3)c(N3CCOCC3)o2)SC1=S | 19.9%
17 | CC(C)=CCC[C@](C)(O)[C@H]1CC[C@]2(C)[C@@H]1CC[C@@H]1[C@@]3(C)C/C(=C/c4ccco4)C(=O)C(C)(C)[C@@H]3CC[C@]12C | 101%
18 | COC(=O)[C@@H](CCCCNC(=O)[C@]12CCC(C)(C)C[C@@H]1C1=CC[C@@H]3[C@@]4(C)C/C(=C/c5ccco5)C(=O)C(C)(C)[C@@H]4CC[C@@]3(C)[C@]1(C)CC2)NC(=O)[C@]12CCC(C)(C)C[C@@H]1C1=CC[C@@H]3[C@@]4(C)C/C(=C/c5ccco5)C(=O)C(C)(C)[C@@H]4CC[C@@]3(C)[C@]1(C)CC2 | 99.3%
19 | O=c1c2ccccc2n2cnc3ccc(Cl)c1c32 | 95.7%
20 | CCOC(=O)C1=C(N)Oc2c(sc3c(F)cccc23)C1c1ccc(O)cc1 (stereo not given) | 20.3%

Row | Structure (SMILES) | growth
21 | COc1ccc(-c2nc3cc(C(=O)NCc4ccccc4)ccc3n2C2CCCCC2)cc1 | 76.8%
22 | CNC(=O)c1[nH]cc(-c2ccc(OC)cc2)c1-c1cc(OC)c2c(c1OC)OCO2 | 101%
23 | N#Cc1c(-c2ccccc2)cc(-c2ccccc2)n(CCCC(=O)Nc2ccccc2N)c1=O | 56.3%
24 | CCNCCNc1cc(C2CCCCC2)c(C#N)c2nc3ccccc3n12 | -28.6% (active)
25 | CCOC(=O)c1c(NC(=O)c2cccc(C(F)(F)F)c2)sc2c(CN(C)C)c(O)ccc12 | 9.93% (active)
26 | CCn1c(SCC(=O)N/N=C(\C)c2ccc(Cl)cc2)nc2c1c(=O)n(C)c(=O)n2C | 99.6%
27 | C=C1C(=O)O[C@H]2[C@H]1CC/C(Cn1cc(-c3ccccc3)nn1)=C\CC[C@@]1(C)O[C@@H]21 | -20.7% (active)
28 | CCOC(=O)C1=C(C)NC(=O)NC1c1c(Cl)n(CCCl)c2ccccc12 (stereo not given) | -54.5% (active)
29 | CCCC/C=C/[C@@H]1C[C@H]1CCO | 101%
30 | CCCCNCCCCCNc1cc(OC)cc2cccnc12 | 106%
31 | O=S(=O)(Nc1ccc(Cl)c(C(F)(F)F)c1)c1ccc(-c2cnc(C3CC3)o2)cc1 | 9.87% (active)
32 | c1ccc2cc(C[n+]3ccn(CCCCCCCCCCn4cc[n+](Cc5ccc6ccccc6c5)c4)c3)ccc2c1 | -4.14% (active)
33 | COc1ccc2cc1Oc1ccc(cc1)C[C@H]1c3c(cc4c(c3Oc3cc5c(cc3OC)CCN(C)[C@@H]5C2)OCO4)CCN1C | 21%
34 | O=C1/C(=C/c2ccccc2O)CC/C1=C\c1ccccc1O | 1.74% (active)
35 | Fc1cnccc1C1CC(c2ccc(N3CCNCC3)cc2)=NN1 (stereo not given) | 80.8%
36 | COc1ccc(C(=O)C/C(=C\c2ccc(Cl)cc2)C(=O)NCc2ccccc2)cc1 | 73.5%
37 | COc1ccc(-c2ccc(-c3ccc(C(=N)N)cc3)s2)cc1Cl | -41.3% (active)
38 | O=C1/C(=C/c2ccc([N+](=O)[O-])cc2)COc2ccc(O)cc21 | 3.96% (active)
39 | COc1cc(C2CC(c3ccc(Nc4nc(Nc5ccc(Cl)cc5)nc(Nc5ccc(Cl)cc5)n4)cc3)=NN2C(C)=O)cc(OC)c1OC (stereo not given) | 101%
40 | Nc1c(C(=O)Nc2ccccc2F)sc2nc3c(cc12)CCCC3 | 22.5%
